# Source: PubChem
# Dicer inh: inhibitors of Dicer pre-microRNA processing, primary screen, biochemical, cat-ELCCA, chemiluminescence; cat-ELCCA pre-miR-21 Dicer processing; active compounds read high; AID 1347074, 2019; Endoribonuclease Dicer (Homo sapiens), Q9UPY3; hit rate 6% among 47,000; z-score at 25 µM; in the data active means z-score above about 3, passing the limit was not always enough;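 further: higher signal means more uncleaved substrate so more Dicer inhibition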
# Numbers stand for hits; – = inactive. This excerpt belongs to a sample that is enriched for hits.
SMILES,Dicer inh
COc1ccc(CCNC(=O)c2nc3ccccc3c(=O)[nH]2)cc1OC,–
O=c1[nH]c2ccc(F)cc2c(O)c1-c1ccccc1,–
CC1(C)CC(=O)C=C(OC(=O)c2ccc(C(C)(C)C)cc2)C1,–
CCc1ccnc(NC(=O)NS(=O)(=O)c2ccc(C)cc2)c1,5.07
COC(=O)c1ccc(/C=N/Nc2ncccc2[N+](=O)[O-])n1-c1ccc(F)cc1,–
Cc1ccc(S(=O)(=O)Nc2cc(C)c(O)c(Cl)c2)cc1,–
Cc1cccc(NC(c2ccc(F)cc2)c2ccc3ccc(C)nc3c2O)n1 (stereo not drawn),–
C=CCn1c(SCC(N)=O)nc2c(c1=O)C1(CCCCC1)Cc1ccccc1-2,–
C=CCn1cnnc1C(CCC(C)C)CC(C)(C)O (stereo not drawn),3.8
c1ccc(N2N=C3c4ccccc4CCC3C2c2cccs2)cc1 (stereo not drawn),–
CSc1nn(-c2ccccc2)cc1-c1nc(C(C)(C)C)cs1,–
COc1ccc(C2=C([N+](=O)[O-])/C(=C/N3CCCCC3)N=C2)cc1,–
COc1ccc(-c2nc3n(n2)C(c2cccc(OC)c2OC)C2=C(CCCC2=O)N3)cc1 (stereo not drawn),–
Cc1cc(C)c2nc(Nc3nc(C)cc(=O)[nH]3)nc(C)c2c1,–
Cn1cc(Br)c(NC(=O)/C=C\C(=O)O)n1,–
COc1ccc(CN2CCN(Cc3cc(Br)ccc3O)CC2)c(OC)c1,4.53
CCOC(=O)/C(C#N)=C1\SC=C(c2ccccc2)N1c1c(C)cccc1C,–
Cn1c(=O)c2c(nc(Cl)n2CC(=O)c2ccccc2)n(C)c1=O,–
CS/C(=N/S(=O)(=O)c1ccc(-n2nc(C(F)(F)F)cc2-c2cccs2)cc1)NNC(=O)Nc1ccccc1,4.4
O=S1(=O)CC(N2CCCCC2)c2ccccc21 (stereo not drawn),–
COc1ccc(NC(=O)N(Cc2ccccc2)C(=O)CC#N)cc1,–
O=S(=O)(Nc1ncccn1)c1ccc(C(F)(F)F)cc1Cl,3
Cc1ccc(Sc2c(-c3ccccc3)nc3ncccn23)cc1,–
COc1ccc(/C(O)=C2/C(=O)C(=O)N(CCN(C)C)C23C(=O)N(C)c2ccccc23)cc1 (stereo not drawn),–
CC1=C(C(=O)Nc2cccc(C)n2)C(c2cccc(Br)c2)C2=C(CC(C)(C)CC2=O)N1 (stereo not drawn),4.8
SMILES,Dicer inh
COc1ccc([N+](=O)[O-])c(OC)c1C(=O)NCC1CC1,4.9
CN(C)N1C(=O)c2cccc3cccc(c23)C1=O,–
COc1ccc(NC(=O)/C=C/c2ccc(Cl)cc2)cc1,–
O=C(NCCCCCCNC(=O)NCc1ccccc1)NCc1ccccc1,–
COc1cccc(-c2nc(-c3cc4ccccc4[nH]c3=O)no2)c1,–
COc1ccc(O)c(C2=NN3C(C2)c2ccccc2OC3c2cc(OC)ccc2OC)c1 (stereo not drawn),–
CCSc1nc2c(c(=O)n1CC)C1(CCCC1)Cc1ccccc1-2,–
CN(C)/N=C(\Cn1nnc(N2CCCC2)n1)c1ccc(Cl)cc1,–
C#CCN1C(=O)C(O)(CC(=O)c2cc(C)ccc2C)c2ccccc21 (stereo not drawn),–
Cc1oc2ccc(NS(=O)(=O)c3ccc(Cl)cc3)cc2c1C(=O)O,–
O=C(NC(N1CCCC1=O)(C(F)(F)F)C(F)(F)F)c1cccnc1,–
Cc1ccc(C)c(S(=O)(=O)N2CCN(S(=O)(=O)c3cc(C)ccc3C)C(C)C2)c1 (stereo not drawn),–
O=c1[nH]c2ccccc2c(O)c1-c1ccccc1,–
O=c1c(Sc2ccc(Cl)cc2)c(Sc2ccc(Cl)cc2)c1=O,–
Cc1nc(N2CCCC2)ncc1S(=O)(=O)c1ccc(Cl)cc1,–
O=S(=O)(Oc1ccc(Oc2ccccc2)cc1)c1cc(Cl)c(Cl)cc1Cl,–
O=C1c2oc3ccccc3c(=O)c2C(c2cccc(Oc3ccccc3)c2)N1c1ccccn1 (stereo not drawn),4.26
COCCN1C(=O)C(=O)/C(=C(/O)c2ccccc2)C1c1ccc(C(C)C)cc1 (stereo not drawn),–
Cc1cc2n(n1)C(c1ccc(N3CCOCC3)cc1)Nc1c(C)cccc1-2 (stereo not drawn),3.8
CS(=O)(=O)c1ccc2nc(NC(=O)Oc3ccccc3)sc2c1,–
CC1(C)Cc2c(c(N3CCOCC3)nc3sc(C(=O)Nc4ccccc4)c(N)c23)CO1,–
S=c1[nH]nc2nc3c4ccccc4c4ccccc4c3nn12,4.9
CN(C)CCCn1nnc2c(=O)oc3ccccc3c21,–
